Results filed as inconclusive are left out. Unmarked numbers belong to inactive results. Activity calls are given as the source filed them. Calls come from the whole dose curve; as a rule, active = well fitted activation curve with a large enough effect; inconclusive = small, poorly fitted or top-dose-only effect; inactive = no such curve, though single readings can be large or run the other way. Square brackets hold non-standard residues; d marks the D form. Peptide text beside a SMILES is read from it. ξ: configuration not given here. ξPhe(βξ-Me) = CC(c1ccccc1)C(N)C(=O)O; GABA = NCCCC(=O)O
Potency is the fitted concentration of half-maximal effect.

For the test, the target named is Cellular tumor antigen p53 (Homo sapiens) (UniProt P04637). Kind of test: Primary qHTS for small molecule compounds that upregulate eGFP-tagged delta133p53alpha (in N-terminal) cells. (AID 2060322).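 For activation: series mostly up to about 56 µM; 0% = DMSO vehicle and 100% = reference activator.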 Note: nearly all actives have a fitted effect of over 75% in size. The following applies: NCI-H358 eGFP-delta133p53alpha fluorescence, 24 h; activation: active compounds read high. The method, boiled down: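 NCI-H358 cells pre-induced 24 h with 10 ng/ml doxycycline to express N-terminal eGFP-delta133p53alpha, then dosed 24 h at 37C without doxycycline; fixed, Hoechst-stained, GFP intensity by laser scanning cytometry, normalized to DMSO (0%) and 57.5 uM 5-azacytidine (100%).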
Cellular tumor antigen p53 (Homo sapiens), sequence (P04637 whole entry, looked up): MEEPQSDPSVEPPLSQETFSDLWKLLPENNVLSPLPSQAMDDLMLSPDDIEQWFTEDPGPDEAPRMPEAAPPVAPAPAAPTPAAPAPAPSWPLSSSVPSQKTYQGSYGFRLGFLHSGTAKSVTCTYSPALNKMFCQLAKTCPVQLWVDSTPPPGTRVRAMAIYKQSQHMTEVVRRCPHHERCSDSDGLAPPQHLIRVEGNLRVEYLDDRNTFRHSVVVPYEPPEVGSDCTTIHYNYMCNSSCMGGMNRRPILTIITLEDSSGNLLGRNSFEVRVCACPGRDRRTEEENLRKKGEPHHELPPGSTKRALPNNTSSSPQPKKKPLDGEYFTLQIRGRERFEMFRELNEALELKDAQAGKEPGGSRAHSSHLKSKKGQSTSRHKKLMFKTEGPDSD
(In general: qHTS replaces the single test concentration by a dilution series.)
Turning to `CC(=O)N1CCN(C(=O)Cc2ccc(Nc3ncc(F)c(Nc4ccc(C(=O)Nc5ccccc5Cl)cc4)n3)cc2)CC1`, the Potency is 13.5 µM (active). `CC(C)=CCC[C@](C)(O)[C@H]1CC[C@]2(C)[C@@H]1[C@H](O)CC1[C@@]3(C)CC[C@H](O)C(C)(C)C3[C@@H](O[C@@H]3O[C@H](CO)[C@@H](O)[C@H](O)[C@H]3O[C@@H]3OC[C@@H](O)[C@H](O)[C@H]3O)C[C@]12C` (some centres not stated): the activation is -16.8%. The same measure, in the same setting: as for `C=C1Cc2c(Cl)cc3[nH]c4c5c3c2[C@@]2(O)[C@@H]1C[C@@H]2C(C)(C)O[C@H]5C1CC[C@@]2(O)[C@@]35O[C@@H]3[C@H]3OC(C)(C)[C@H]3O[C@H]5CC[C@]2(C)[C@@]41C` (some centres not stated), the figure is -14.5%; as for `CC1=CC2(O)/C=C/C(C)(O)CC(O)/C=C/C(=O)OC23C(=O)NC(CC(C)C)C3C1C` (configuration not stated), -2.29%; as for `C/C(=C\CCC(C)(C)O)CCO[C@@H]1O[C@H](CO[C@@H]2O[C@@H](C)[C@H](O)[C@@H](O)[C@H]2O)[C@@H](O)[C@H](O)[C@H]1O`, 0%. Still for that read-out and setting: the same measure for `CC(C)=CCc1c(O)cc2oc3cc(C)cc(O)c3c2c1C`: -21.4%; for `O=C(OCC12OC1C=CC(OC(=O)c1ccccc1)C2O)c1ccccc1` (configuration not stated): 10.7%.

`C[C@@H]1O[C@@H](O[C@H]2[C@@H]3C=CO[C@@H](O[C@@H]4O[C@H](CO)[C@@H](O)[C@H](O)[C@H]4O)[C@@H]3[C@@]3(CO)O[C@@H]23)[C@H](O)[C@H](OC(=O)/C=C/c2ccccc2)[C@H]1O`: the activation is 0.763%.

With `C[C@@H]1O[C@@H](O[C@H]2[C@H](OC(=O)[C@]34CCC(C)(C)C[C@H]3C3=CCC5[C@@]6(C)CC[C@H](O[C@@H]7O[C@H](CO[C@@H]8OC[C@H](O)[C@H](O)[C@H]8O)[C@@H](O)[C@H](O)[C@H]7O)C(C)(C)C6CC[C@@]5(C)[C@]3(C)C[C@H]4O)OC[C@@H](O)[C@@H]2O)[C@H](O)[C@H](O[C@@H]2OC[C@](O)(CO)[C@H]2O)[C@H]1O[C@@H]1OC[C@H](O)[C@H](O[C@@H]2OC[C@@H](O)[C@H](O)[C@H]2O)[C@H]1O` (some centres not stated), the activation is 5.36%. On the same count and under the same terms, the same measure for `CC(C)=CCC(O)/C(C)=C/CO[C@@H]1O[C@H](CO)[C@@H](O)[C@H](O)[C@H]1O` (some centres not stated): -15.2%; for `CC(C)CC1NC(=O)C(C(C)c2ccccc2)NC(=O)C(C(C)C)NC(=O)C(C)NC(=O)CCCNC(=O)C(Cc2c[nH]c3ccccc23)NC(=O)C(C)NC1=O` (stereo not drawn) (cyclo([GABA]AV[ξPhe(βξ-Me)]LAW); configuration not given here): 8.4%.

With `C=C1/C(=C/C=C2\CCC[C@]3(C)[C@@H]([C@H](C)CC[C@@H](O)C(C)(C)O)CC[C@@H]23)C[C@@H](O)C[C@@H]1O`, the activation is 10.3%.

(Values after PubChem BioAssay (NCATS).)
